Among the data in the supplement of paper PMC6555819 are PBM binding z-score values, retold here.

The test system of one experiment is RARa homodimer (NR concentration 270 nM). Description: PBM binding z-score (relative to random genomic background probes); higher = stronger binding; sequences stand for … in GC…GCGATTGACAGCGTAGAATGAAGG
An outline of the steps:
(§1)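 Binding z-scores take random background probes as their reference. They come from custom Agilent 4×180K protein-binding microarrays incubated 1 h with ligand-free nuclear receptor dimers, with antibodies against each partner (one per run) detecting binding. Scanned fluorescence was regression-normalized.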
The sequence ATCTCTAGGTAAAGATAGTTCTGTGAATGCAAAT registered a PBM binding z-score of 0.978. The sequence CGTCCAGGGTCAGAGAGGTCAGTGAATGCCGAGT had a PBM binding z-score of 1.6. The same measure, in the same setting: in the case of TCTAGTTGGTCACGGAGGTCACACCCGACGGGTA it was 1.58; in that of TCATATAGGTAAATGCTAAGTGAAAGTCCGATCT, 0.763; in that of TCTGCTAGGTCAGCTGGTCAGCTAACGAGCTGCC, -1.54. Regarding CTACCAAGGTGAACAAGGGCGTTGATTACTATTC, the PBM binding z-score is -0.306.

The sequence AGTCAAAGTTCAAGACGAGGTAACGTAAAGCACG yielded a PBM binding z-score of 1.38. GCTGCTAGGTCAGGTTGATCAGCTAACGGGTACG: the PBM binding z-score is -0.919. Take CCTTACGGGTCAAGGTTTTAGCACGGGTGGTACG: the PBM binding z-score came to 0.944. On the same count and under the same terms, in the case of TGAATGAGGTTATGAGATCAGGGAACGTTGCAAA it was -0.0238; in that of AGAACGAGGGCACGCTGAGTTCATAGCAGAGTAG, -0.449. Same read-out and setting: as for AGTCAAAGTTCACTAGGTAACCTAAGATTCAGCT, the figure is 1.73; as for GTACCAAGGTGAATAGGTCGTGGATGAGTAGGCG, 0.457. With CTCCAAAGGTCGTGCTCAGGTGAGTATACCAAAC, the PBM binding z-score amounted to 0.196. With TGATATAGGTAAACAGGTGAAAGTCCGTAAGTTA, the PBM binding z-score worked out at 1.11.

For the sequence TCTATTAGTAGATTAGGGCAACCGAAACAGCGGA, the PBM binding z-score was 0.073. As for CGTCCAAGGTCATAGGAGGTCAGTGAGGACAGAT, the PBM binding z-score was 3.47.

Consider TCTCGGAGGACACGGAAGGTCAGAGCTCGACATC, for which the PBM binding z-score is -0.138.

The test system of a further experiment is RARb:RXRa (NR concentration 270 nM, RXRa partner concentration 90 nM). The description is as above. An outline of the steps: as §1
TGAATGAGGTTAAAGATCTGGGAACGTGGCGTCG: the PBM binding z-score amounted to 1.93. Still for that read-out and setting: in the case of CTCGCAAGGTCGGTTGAGGTGAGTATACGGATAA it was 1.77. With CCACACAGGTGAAAGGTAACTCAGTCTGGTACGC, the PBM binding z-score worked out at 1.38. CCTACTGCGCCAAGGTCATTGATCAGTCAAAGCA had a PBM binding z-score of 3.51.

For TCTATTAGTTGAAGTGCAACCGACGAGTCCGTTT, the PBM binding z-score turned out to be 0.825. For the sequence AGAACGAGGGCAATGAGTAGATAGCACGGGTGGC, the PBM binding z-score was determined as 2. The sequence TTGCCAAGGTGAAGGTCGTTGATCCCTCTGTAGA came in with a PBM binding z-score of 2.08. TCTAGTTGGTCACGGAGGTCACACACGACGGGTA: the PBM binding z-score was found to be 3.82.

ACAGACAGGTTAGTGAAGGTAACTCAGCTGGACG: the PBM binding z-score was found to be 0.755.

GCGATTGGGGCAAAGCAGGTTACCATAAGGTTGG registered a PBM binding z-score of 0.946. Take ATCTCTAGGTAAGACTCCGTTCAGTGAAGAACGC: the PBM binding z-score worked out at 0.229. The same measure, in the same setting: as for CCGACTGGGCCACGAAAGGTCATTGATTCAGTGA, the figure is 3.79; as for AATACAGGGTCATTGTAGGCCAGAGTACGCACAG, 4.19.

Consider TTACCAAGGTGAGCTGAGGTCGTGGATCCAACTC, for which the PBM binding z-score is 1.94. Regarding TCTATTAGTTGATTAGGGCAACCGCAACAGCGGA, the PBM binding z-score came to 0.729. Still for that read-out and setting: as for AGTCAAAGTTCATCTAGGTAACCTAAGATATGCT, the figure is 4.88; as for TCAGACAGGTGAAGGTAACGCAGGTACGCAGTCG, 1.16. AGAATGAGGTTATATGTAGATCAGGGAAGAAAGT showed a PBM binding z-score of 1.57.

Sequence GCTCGGAGGACAAGGTCAGAGATTTGTCCGTAGA displayed a PBM binding z-score of 3.48. Still for that read-out and setting: as for TCTGCTAGGTCAGTTGGTCAGGTAACGAGCTGCC, the figure is 3.3; as for CCTCGGAGGACTACAGGAGGTCAGAGCTGCCAGA, 1.93. Take GGAACGACGGCAAGTTGATAGCAGAGTTTGATGG: the PBM binding z-score is -0.715. In the case of ATCTCTAGGTAAAGATAGTTCTGTGAATGCAAAT, the PBM binding z-score turned out to be 0.117. CGTCCAGGGTCAGAGAGGTCAGTGAATGCCGAGT returned a PBM binding z-score of 4.77. The sequence TCTAGTTGGTCACGGAGGTCACACCCGACGGGTA showed a PBM binding z-score of 3.79. TCATATAGGTAAATGCTAAGTGAAAGTCCGATCT showed a PBM binding z-score of 0.453. TCTGCTAGGTCAGCTGGTCAGCTAACGAGCTGCC returned a PBM binding z-score of 3.64. Consider CTACCAAGGTGAACAAGGGCGTTGATTACTATTC, for which the PBM binding z-score was determined as 1.81. On to AGTCAAAGTTCAAGACGAGGTAACGTAAAGCACG, for which the PBM binding z-score was 4.84. Still for that read-out and setting: as for GCTGCTAGGTCAGGTTGATCAGCTAACGGGTACG, the figure is 3.06; as for CCTTACGGGTCAAGGTTTTAGCACGGGTGGTACG, 4.2; as for TGAATGAGGTTATGAGATCAGGGAACGTTGCAAA, 1.39. Still for that read-out and setting: in the case of AGAACGAGGGCACGCTGAGTTCATAGCAGAGTAG it was 3.2. In turn, AGTCAAAGTTCACTAGGTAACCTAAGATTCAGCT displayed a PBM binding z-score of 4.7. As to GTACCAAGGTGAATAGGTCGTGGATGAGTAGGCG, the PBM binding z-score was determined as 2.09. In turn, CTCCAAAGGTCGTGCTCAGGTGAGTATACCAAAC registered a PBM binding z-score of 4.08. Same read-out and setting: as for TGATATAGGTAAACAGGTGAAAGTCCGTAAGTTA, the figure is 0.511.

For TCTATTAGTAGATTAGGGCAACCGAAACAGCGGA, the PBM binding z-score turned out to be 0.344. With CGTCCAAGGTCATAGGAGGTCAGTGAGGACAGAT, the PBM binding z-score was found to be 5.29. In turn, TCTCGGAGGACACGGAAGGTCAGAGCTCGACATC showed a PBM binding z-score of 3.44.
